Measurements reported in PubChem BioAssay (NCI).
About 83,000 compounds went through this panel and 20% of them were active in at least one assay; those are over-represented in the sample as a whole.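 Testing used 96-well plates and a 48-hour single-concentration exposure. Example: -40 means 40% of the starting cells died.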 The source made the active and inactive calls. How the source made its calls: active means growth percent below 10; inactive means the rest.

tested on: SF-268 CNS; test: NCI-60 one-dose screen, 48 h (100 = growth as untreated, 0 = no growth, -100 = all killed); conditions: 10 µM unless noted

Compound | growth
C[C@]12CC[C@@H]3c4cc(O)c(O)cc4CC[C@H]3[C@@H]1CC[C@@H]2O | 46.7% (inactive)
CCCOC(=O)C1(O)CCCC1 | 121% (inactive)
COC1=CC(c2ccc[nH]2)=N/C1=C\c1[nH]c(C)c(C(=O)CCCCC(=O)NCc2ccccc2)c1C | 54.9% (inactive)
O=C(NNC(=S)Nc1ccccc1)c1ccccn1 | 36.7% (inactive)
COc1cc(NC(=O)CCl)ccc(=O)c1 | 77.6% (inactive)
COc1ccc(S(=O)(=O)N2CCN(c3cc4c(cc3F)c(=O)c(C(=O)O)cn4C3CC3)CC2)c(OC)c1 | 81.8% (inactive)
COc1ccc(Cn2cc(COc3cc(/C=C/C(=O)c4cc(OC)c(OC)c(OC)c4)ccc3OC)nn2)cc1 | 94.6% (inactive)
COc1cc(C(=O)OCCCCCCCCCCC[P+](c2ccccc2)(c2ccccc2)c2ccccc2)ccc1O | -74.3% (active)
CC(C(=O)n1cc(-c2ccccc2)c(-c2ccccc2)c1)c1ccccc1 (stereo not given) | 118% (inactive)
C=CCOc1cccc(/C=C/C(=O)c2sc(Nc3cccnc3)nc2C)c1 | 81.7% (inactive)
O=C(CCCn1c(=O)c2sc3ccccc3c2n2nnc(-c3ccccc3)c12)NCCc1cnc[nH]1 | -1.01% (active)
CCC1CCc2nc3sc(C(=O)Nc4cccc(C)c4)c(N)c3cc2C1 (stereo not given) | 77.6% (inactive)
Cc1cccc(NC(=O)c2sc3nc4c(cc3c2N)CCCC4)c1 | 51.5% (inactive)
COc1ccc(-c2cn[nH]c2-c2cc(OC)c3c(c2)OCCO3)cc1 | 25.1% (inactive)
CC(C)C[C@H](NC(=O)Cn1ccc(NCc2ccccc2)cc1=O)B(O)O | 3.08% (active)
